Measured values reported in PubChem BioAssay AID485346 (Sanford-Burnham Center for Chemical Genomics, 2010).
Out of some 330,000 compounds screened, about 10,000 (3%) were called active. What follows is part of a selection rich in actives, with near analogues and random picks from the rest. Values without a mark were called inactive.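 Rule for the calls: active = inhibition of at least 50% at 8 µM in the primary screen; inactive = the rest.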

molecular target: Protein Mdm4 (Homo sapiens) + E3 ubiquitin-protein ligase Mdm2 (Homo sapiens) (UniProt O15151+Q00987); experiment: disruptors of Mdm2/MdmX RING complex – cell-based, luminescence, split luciferase, SaOS-2, uHTS, primary screen (AID 485346); conditions: SaOS-2 split-luciferase Mdm2/MdmX complementation, at 8 µM, active compounds read high
Sequence (O15151 whole entry, looked up): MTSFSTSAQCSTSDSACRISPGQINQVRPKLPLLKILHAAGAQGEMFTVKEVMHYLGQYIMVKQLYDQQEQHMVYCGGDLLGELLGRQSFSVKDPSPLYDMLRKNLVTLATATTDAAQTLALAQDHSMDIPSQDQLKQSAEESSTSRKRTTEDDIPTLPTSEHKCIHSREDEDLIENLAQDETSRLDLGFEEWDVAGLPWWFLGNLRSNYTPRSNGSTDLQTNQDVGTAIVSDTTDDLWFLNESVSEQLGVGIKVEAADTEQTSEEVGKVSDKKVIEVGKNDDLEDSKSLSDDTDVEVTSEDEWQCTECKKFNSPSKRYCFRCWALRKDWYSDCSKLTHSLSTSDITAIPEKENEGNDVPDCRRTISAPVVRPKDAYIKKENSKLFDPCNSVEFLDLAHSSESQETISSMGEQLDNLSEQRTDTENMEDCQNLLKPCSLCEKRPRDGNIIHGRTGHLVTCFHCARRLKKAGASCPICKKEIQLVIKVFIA
Sequence (Q00987 whole entry, looked up): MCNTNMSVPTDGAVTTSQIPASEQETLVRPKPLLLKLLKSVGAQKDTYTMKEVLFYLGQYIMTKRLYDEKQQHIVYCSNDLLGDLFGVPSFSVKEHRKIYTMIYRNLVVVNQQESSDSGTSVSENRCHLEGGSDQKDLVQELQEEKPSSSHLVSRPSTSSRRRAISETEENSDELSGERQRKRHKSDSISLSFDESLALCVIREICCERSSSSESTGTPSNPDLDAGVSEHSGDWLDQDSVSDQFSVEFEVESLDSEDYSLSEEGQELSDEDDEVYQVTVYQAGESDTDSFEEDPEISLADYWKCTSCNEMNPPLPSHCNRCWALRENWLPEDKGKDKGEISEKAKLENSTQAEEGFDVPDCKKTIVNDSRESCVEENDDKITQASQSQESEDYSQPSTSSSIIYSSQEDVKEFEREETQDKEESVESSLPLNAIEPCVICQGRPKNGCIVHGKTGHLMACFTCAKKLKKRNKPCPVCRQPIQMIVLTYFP

Compound	inhibition
Cc1cccc([C@@H]2[C@@H]3C(=O)N(Cc4ccccc4)C(=O)[C@@H]3[C@]3(Cc4ccc(Cl)cc4)C(=O)N(c4cccc(Cl)c4)C(=O)N23)c1	8.94%
CCN(CC)S(=O)(=O)c1ccc(Cl)c(NC(=O)c2ccncc2)c1	11.7%
CC(C)OCCCNC(=O)CN1C(=O)/C(=C/c2ccccc2F)Oc2ccccc21	13.4%
O=C(CNc1ccccc1N1CCCC1=O)Nc1cc(Cl)ccc1-n1cncn1	0.059%
CCC1CCC2(CC1)NC(=O)N(CC(=O)Nc1ccc(OC)cc1)C2=O (stereo not drawn)	18.6%
COc1ccc(C2(CNC(=O)Cc3ccc(OC)c(OC)c3)CCCC2)cc1	10.1%
OC(CNCc1ccc2c(c1)OCO2)COc1ccccc1 (stereo not drawn)	-15.2%
O=C(CN1CCC(NC(=O)C2CC2)CC1)Nc1ccccc1[N+](=O)[O-]	15.4%
O=c1[nH]c(CN2CCOCC2)nc2cc(Cl)ccc12	-2.08%
CCCCNc1c(-c2cccc(Sc3ccc(OC)cc3)c2)nc2ccccn12	78.3% (active)
C/C(=N\NC(=O)c1ccccc1F)c1ccccn1	64.2% (active)
O=C(NCc1cccnc1)c1ccccc1NC(=O)c1c(F)cccc1F	12.2%
COc1ccc(C(=O)OCC(=O)N2CC(=O)Nc3ccccc32)cc1Br	-3.51%
CCCC[C@@H]1CN=C(N)N1CCc1cc(C(F)(F)F)cc(C(F)(F)F)c1	68.1% (active)
Cc1cc(C)c(S(=O)(=O)N(C)CC(=O)NCC2CCCO2)c(C)c1 (stereo not drawn)	0.089%
COc1ccccc1-n1nnnc1SCC(=O)NC(=O)Cc1ccccc1	-11.3%
CCOc1ccc(-n2c(O)c(/C=N/Nc3nc(C)cc(C)n3)c3ccccc3c2=O)cc1	65.3% (active)
COc1cccc(OC)c1C(=O)N1CCN(Cc2cccnc2)CC1	-4.03%
COc1cccc(-c2cc3nc4c(c(N5CCC6(CC5)OCCO6)n3n2)CCCC4)c1	22.2%
COc1cc(C(=O)Nc2cc(C(F)(F)F)ccc2N2CCOCC2)ccc1O	15.4%
COC(=O)CSc1nc2ccccc2c(=O)n1Cc1ccccc1	1.48%
CCC(C)(C)c1ccc(Oc2ccc(NC(=O)COC(=O)C3=COCCO3)cc2)cc1	0.755%
Cc1ccc(C2CC(=O)NC(SCC(=O)OCc3ccccc3)=C2C#N)o1 (stereo not drawn)	58.1% (active)
O=C(N[C@@H](Cc1ccccc1)C(=O)OCc1ccccc1)c1nc[nH]c1C(=O)NC1CCNCC1	20.5%
Cc1ccc2[nH]c(=O)c(CC(=O)O)c(-c3ccccc3)c2c1	22%
Cc1cc(C)c(NC(=O)C[N+](C)(C)CC(O)COc2cccc3ccccc23)c(C)c1 (stereo not drawn)	12.6%
OC(CNCCc1ccc(Cl)cc1Cl)COc1ccccc1 (stereo not drawn)	-3.6%

Compound	inhibition
COc1ccc(C(=O)O/N=C(\N)Cc2ccc(Cl)cc2Cl)cc1OC	97.2% (active)
C/C(=N\N=C(N)N)c1ccc(Cl)cc1	52% (active)
O=C(Nc1ccccc1Cc1ccccc1)c1ccc2c(c1)SC1=NS(=O)(=O)CCN12	20.2%
CCOc1cc(-c2nc3cc(C)ccn3c2NCC2CCCO2)ccc1O (stereo not drawn)	22.2%
CC(NC(=S)Nc1ccccc1)C(c1cccs1)N1CCOCC1 (stereo not drawn)	-20.7%
COc1ccc(OC)c(S(=O)(=O)n2c([N+](=O)[O-])cnc2C)c1	22.7%
C[C@H](CO)N1C[C@H](C)[C@@H](CN(C)S(=O)(=O)c2ccc(F)cc2)Oc2ccc(NC(=O)CCC(F)(F)F)cc2C1=O	-5.06%
Cc1ccc(S(=O)(=O)N(CC(=O)N/N=C/c2ccc(F)cc2)c2cccc3cccnc23)cc1	4.5%
COc1cc([N+](=O)[O-])ccc1NC(=O)COC(=O)CCOc1ccc(C)cc1	57.2% (active)
Cc1c(C=O)c2ccccn2c1C(=O)c1ccncc1	22.9%
Cc1nc(N=C(N)N)nc2c(C)cccc12	75.4% (active)
O=C(C[C@H]1C/C=C\C[C@@H](NC(=O)OCC2c3ccccc3-c3ccccc32)C(=O)O[C@@H](c2ccccc2)CNC1=O)N[C@H](CO)Cc1ccccc1	99.8% (active)
O=C(NCCCCO)C(F)(F)C(F)(F)C(F)(F)C(=O)NCCCCO	-22.9%
COCCCC1CCN(C(=O)C2CCC(=O)N(C3CCCCCC3)C2)CC1 (stereo not drawn)	27.9%
CN1CCN(CCCNC(=O)c2ccc(/C=C3\Oc4ccccc4N(Cc4ccc(Cl)cc4)C3=O)cc2)CC1	99.3% (active)
COCc1cc(C)nc2sc(C(=O)NC3CCCCC3)c(N)c12	7.84%
COc1ccc(C)cc1-n1nnnc1SCc1nc2ccccc2c(=O)[nH]1	18.2%
Cc1ccc(S(=O)(=O)N(C)c2ccc(OCC(=O)OCc3ccc(C#N)cc3)cc2)cc1	1.14%
Cc1cccc(-n2c(C)cc(/C=N/NC(N)=S)c2C)c1	-13.2%
Cc1ccc(OCC(=O)Nc2ccc(NC(=O)c3cccs3)cc2)c(C)c1	13.5%
Cc1cccc(NC(=O)c2cccc(S(=O)(=O)N3CCCC3)c2)n1	-8.96%
Cc1ccc(S(=O)(=O)N(C)C)cc1NC(=O)/C=C/c1cccs1	30.7%
C[C@@H]1CN([C@@H](C)CO)C(=O)c2cccc(NS(=O)(=O)c3ccc(F)cc3)c2O[C@H]1CN(C)C(=O)NC1CCCCC1	-2.62%
C=CC[C@@H](CC(=O)N[C@H](CO)Cc1ccccc1)C(=O)N[C@@H](COC(=O)[C@@H](CC=C)Cc1ccc(F)cc1)Cc1c[nH]c2ccccc12	16.4%
COc1ccccc1-c1sc2ccccc2c1C#CC1(O)CCCCC1	12%
COc1ccc(C)c(Cn2c(-c3nonc3N)nc3ccccc32)c1	45.6%
